# Reference: the OligoGym collection
# Biological target: SKI
# Assay: pooled miR-30 sensor sort-seq; sequence = guide strand
# Conditions: shRNA
row,Sequence,sensor-assay potency score (higher = more potent)
1,TAGATGTGGAGCTCGTCGCACA,-1.04
2,TCACTCGCTGACACTGCGGGGG,-0.224
3,TTTGGCTTCCTTGGTGTCCAGG,-1.03
4,TTGGTGATGAGCCCGCACGAGG,-1.78
5,TAGGAGTAGAAGCTGTCTCGGA,0.278
6,TTCTTCTCGTTCTCGGCGCGGA,-0.778
7,TGGAGCTCGTCGCACACCGCGT,-1.77
8,TTTCTCCTTCACGTCGTCCAGG,-1.07
9,TTACACTTGCCGAAGCACTCGT,0.441
10,TACACTTGCCGAAGCACTCGTG,-0.466
11,TCTCACTCGCTGACACTGCGGG,-0.587
12,TACGGTCTCGCAGCGCTCGGTG,-1.18

# Biological target: SLAIN1
# Assay: as above
# Conditions: shRNA
row,Sequence,sensor-assay potency score (higher = more potent)
1,TTCTTCGGAGCTTATCTCCATT,-0.767
2,TTGAGGTGAATAATACTGTTGC,-0.0982
3,TTGAGTCAAAACTCTGACTATT,-1.16
4,TTGCCTGAGACTTTCTTCTTGC,0.429
5,TATTTGAAGGAAAATACTGGGA,0.189
6,TATGTCTTGATACAGATGCTGA,-0.777
7,TTCTTCTTGCAGACGAGCCATG,-1.37
8,TTCTTGAAATTCCATTTCCAGC,-1.69
9,TATATTAAAACACAAAAGGGAA,-0.738
10,TACATGTCCCTTTTTTTCCTGA,-0.235
11,TGAAGTAGAAGCATAATCTTGC,0.776
12,TTTATTGCCAACGAAGGTCTTG,0.0936

# Biological target: SLC10A3
# Assay: as above
# Conditions: shRNA
row,Sequence,sensor-assay potency score (higher = more potent)
1,TTGATGCAGAAGTCTCTCCGCT,-0.433
2,TTTTCTGAGTGCATAGTGCATG,-0.554
3,TCTTCAGCAGGTGAGACCTTGA,-0.622
4,TCAAACTCCATCACAGAGCCAT,-0.169
5,TAGAGGATTGGGTTTTCCGAGA,-0.917
6,TTGGGTTTTCCGAGAAGTGGGC,0.0759
7,TCTTGATGGTCAGCACCTCTGT,-1.25
8,TAGTGCATGAGAACTTTGGTGG,0.0901
9,AAAGATAAGAGGCAGGAGCAGG,-0.888
10,TTAAGGGACCTGTGCCACCACC,-1.35
11,TCTCCAATGCTCAAGTAGCGGC,-0.783
12,TTCAGCAGGTGAGACCTTGATG,-1.03

# Biological target: SLC10A7
# Assay: as above
# Conditions: shRNA
row,Sequence,sensor-assay potency score (higher = more potent)
1,TAAAAGCATAAAACTCAGCTGG,-0.225
2,AACAGTATGAGAACAAGGCTGA,0.508
3,TATAGATACAACATTTACTTGC,0.105
4,TATTGTTGCAACAGCAATGTAG,0.00955
